Rows were chosen to be rich in hits. Some 3.2% of all compounds tested hit in one or more screens of this group.
ERb SRC1 inh: inhibitors of ERβ-SRC1 coactivator interaction, primary screen, biochemical, TR-FRET, ERβ LBD, SRC-1 peptide; TR-FRET ER-beta LBD / SRC1-Cy5 peptide binding; receptor agonist-loaded with 1 µM estradiol; actives 1.3% (n = 86,000); inhibition, % at 25.6 µM; Estrogen receptor beta (Homo sapiens), Q92731; AID 633, 2007;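 active = compounds whose percent inhibition of the receptor-coactivator binding signal exceeds about 50% in the single-dose screen, limit read from the data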;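 also: 0% = receptor plus peptide wells without compound and 100% = peptide-only wells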
Target sequence (Q92731 whole entry, looked up, the tested form may be a part): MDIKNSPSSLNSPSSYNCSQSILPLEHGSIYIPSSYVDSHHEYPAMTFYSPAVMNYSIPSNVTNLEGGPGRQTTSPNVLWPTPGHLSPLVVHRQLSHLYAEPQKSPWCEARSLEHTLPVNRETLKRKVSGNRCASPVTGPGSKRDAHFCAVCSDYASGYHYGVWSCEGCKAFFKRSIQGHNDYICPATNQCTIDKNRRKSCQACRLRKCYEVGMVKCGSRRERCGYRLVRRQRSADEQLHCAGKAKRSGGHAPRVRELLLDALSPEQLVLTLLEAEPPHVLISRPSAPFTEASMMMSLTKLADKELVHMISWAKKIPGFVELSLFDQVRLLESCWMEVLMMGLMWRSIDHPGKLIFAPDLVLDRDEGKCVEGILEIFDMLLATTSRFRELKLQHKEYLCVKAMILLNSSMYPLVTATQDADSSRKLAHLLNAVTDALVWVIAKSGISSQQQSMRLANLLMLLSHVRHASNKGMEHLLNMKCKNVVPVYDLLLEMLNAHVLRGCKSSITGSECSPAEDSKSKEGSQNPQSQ
ERa SRC1 pot: enhancers of ERα–SRC-1 coactivator binding, primary screen, biochemical, TR-FRET, ERα LBD, low estradiol; Estrogen receptor (Homo sapiens), P03372; actives 1.3% (n = 86,000); AID 639, 2007; coactivator binding (% of control), % at 25.6 µM; TR-FRET ERalpha-LBD/SRC-Cy5 coactivator binding, 2 h; 100 = basal binding, no effect; in the data active = activity above about 200%;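 also: binding measured in presence of low estradiol as agonist stimulus; 0% = peptide alone without receptor and 100% = receptor with peptide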
ERa coact inh: ERα–SRC-1 coactivator interaction inhibitors, primary screen, biochemical, TR-FRET, ERα LBD, estradiol-bound; Estrogen receptor (Homo sapiens), P03372; inhibition, % at 25.6 µM; TR-FRET ER-alpha LBD / SRC-1 peptide; actives 1.7% (n = 86,000); in the data active = inhibition above about 50%;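 also: 0% = receptor plus peptide control and 100% = peptide only without receptor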
FAK blocker: FAK kinase inhibitors, primary screen, biochemical. actives 0.84% (n = 97,000). inhibition, %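 (tested at 7 µM)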. Focal adhesion kinase 1 (Homo sapiens), Q05397. AID 727, 2007. biochemical FAK kinase activity assay; in the data active = inhibition above about 19%;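 also: 0% = DMSO and 100% = reference compound high control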
* = called active by the depositor; · = no result shown; ! = a repeat was not active; [ ] = another dose, or the depositor's remark.

SMILES | ERb SRC1 inh | ERa SRC1 pot | ERa coact inh | FAK blocker
N/C(=N\c1nc2ccccc2o1)NC(=O)c1ccccc1NC(=O)c1ccccc1 | 82* | 122 | -2 | -3
Cc1ccc(N=Cc2ccc(N(C)C)cc2)cc1 | -2 | 108 | -8 | 1
CCn1c(=O)cc(OCC(=O)N2CCc3ccccc32)c2ccccc21 | 15 | 212*[fluorescence artefact?] | 2 | ·
CCN1CCCC1CNC(=O)Cn1cccc1C(=O)c1ccccc1 (configuration not stated) | -1 | 102 | 6 | 3
CCOC(=O)c1sc(=NC(=O)c2cc(OC)c(OC)c(OC)c2)n(C)c1C | 21 | 208* | 17 | -3
CCOC(=O)N1CCC(n2c(=S)[nH]c3cc(OCC)c(OCC)cc3c2=O)CC1 | 52*[fluorescence artefact?] | 106 | 41 | ·
COc1cccc2sc(N3CCN(c4nc5ccccc5s4)CC3)nc12 | 30 | 236* | 49 | 12
COC(=O)c1oc2ccc(Br)cc2c1NC(=O)CCCN1C(=O)c2ccccc2C1=O | 26 | 131 | 52* | ·
CC1CCc2nn(CC(=O)N3CCc4ccccc43)cc2C1 (configuration not stated) | -2 | 117 | 0 | 3
O=c1c2c3nc4ccccc4nc3n(CC3CCCO3)c2ncn1CCc1ccccc1 (configuration not stated) | -4 | 97 | -4 | ·
Oc1ccccc1-c1nnc(SCCN2CCOCC2)n1Cc1ccccc1 | 59* | 86 | 26 | 6
O=C(N/N=C/c1ccc(O)c(O)c1O)/C(=C/c1ccc([N+](=O)[O-])cc1)NC(=O)c1ccccc1 | 71*[fluorescence artefact?] | 43 | 89*[fluorescence artefact?] | 6
Cc1cc(C2C(=O)C(C(=O)c3ccc(Cl)cc3)C(=O)CC2(C)C)on1 (configuration not stated) | -3 | 117 | -1 | ·
CC(C)N(C(=O)CSc1nc2ccccc2n1Cc1ccc(F)cc1)C(C)C | -21 | 89 | -1 | -1
C=CCOC(=O)C1=C(C)NC(SCC(=O)Nc2ccccc2)=C(C#N)C1c1ccco1 (configuration not stated) | -10 | 107 | -1 | -1
O=C(O)c1cccc(Nc2nc(N3CCOCC3)nc(N3CCOCC3)n2)c1 | -6 | 626*[fluorescence artefact?] | -4 | 1
COc1ccc2[nH]c(=O)c(CN(Cc3nnnn3Cc3ccco3)C3CCCCC3)cc2c1 | 28 | 73 | 32 | 1
CC1(C)C(=O)C2(CCCC2)C(=O)OC1c1ccco1 (configuration not stated) | -9 | 102 | -1 | 1
Cc1ccccc1C(=O)Nc1cccc(NC(=O)Cn2cnc3c(=O)n(C)c(=O)n(C)c32)c1 | -6 | 115 | -7 | 2
Cc1cc(C)c(S(=O)(=O)/N=C2\C=CC(=O)C(Cl)=C2)c(C)c1 | 61* | 82 | 70* | 1
CCn1c(=NC(=O)c2ccc(S(=O)(=O)N3CCOCC3)cc2)sc2cccc(OC)c21 | 40 | 261*[fluorescence artefact?] | 30 | 4
CC(C)C1Cc2[nH]c(=O)c(C(=O)O)cc2CO1 (configuration not stated) | 2 | 117 | 37 | 2
NS(=O)(=O)c1cc2c(cc1Cl)NC=NS2(=O)=O | 94*[fluorescence artefact?] | 96 | 7 | ·
COc1ccc(CNc2oc(COc3ccccc3Cl)nc2C#N)cc1 | 10 | 228*[fluorescence artefact?] | 0 | -1
CN(C)c1ccc(NC(=O)N2CCOCC2)cc1 | 64*[fluorescence artefact?] | 24 | 43 | 5
SMILES | ERb SRC1 inh | ERa SRC1 pot | ERa coact inh | FAK blocker
O=c1[nH]c2ccccc2nc1N1CCOCC1 | -8 | 96 | -10 | 2
Cc1nn(C)c(C)c1NC(=O)CSc1nc(C2CC2)nc2c1cnn2-c1ccccc1 | 9 | 102 | 20 | 0
CC1Oc2ccccc2N(CC(=O)N(Cc2ccccc2)Cc2ccccn2)C1=O (configuration not stated) | 3 | 90 | -4 | 1
N=C1C(c2ccc(Br)cc2)=C(O)C2CCc3ccccc3N12 (configuration not stated) | -8 | 103 | -1 | -2
Cc1cc(Cl)ccc1OCC(=O)OC(C)C(=O)N(C)C (configuration not stated) | 57* | 60 | 51* | 2
O=C(CS(=O)(=O)c1cn(Cc2ccccc2Cl)c2ccccc12)N1CCOCC1 | 1 | 90 | -3 | -2
O=C(O)c1ccc(N2CCCCC2)cc1 | 9 | 86 | -5 | ·
O=S(=O)(c1ccc(N2CCN(S(=O)(=O)c3ccc4c(c3)OCCO4)CC2)nc1)N1CCCC1 | 44 | 275*[fluorescence artefact?] | 35 | 2
Cn1nnnc1SCC(=O)N(C1CCCCC1)C1CCCCC1 | 51*[fluorescence artefact?] | 108 | -5 | -5
COc1ccc(S(=O)(=O)N(CCc2ccccc2)CC(=O)NC(C)C)cc1 | -9 | 139 | 2 | -3

Source: PubChem (several laboratories)
